Bioassay records as filed in PubChem BioAssay.
Most compounds without a hit are left out; they make up all but 3.4% or so of the library.
TEAD-YAP inh = TEAD-YAP interaction inhibition | HEK-TIYL cells, TEAD-Gal4/YAP UAS-luciferase luminescence | inhibition, % at 9.12 µM | actives 1.4% (n = 640,000) | AID 1259422; in the data active means inhibition above about 32%
FBW7 activator = human FBW7 E3 ligase activation, primary screen. Q969H0. AlphaScreen FBW7–phospho-cyclin E peptide binding, activator screen. normalized activity (activation), % at 26.1 µM. actives 0.13% (n = 650,000); in the data active means normalized activity above about 1.9%;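 further: purified mutant Fbw7 with reduced substrate affinity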
GPR151 activ = activates the human receptor GPR151. PathHunter beta-arrestin GPR151 cells, luminescence. activation, % at 11.2 µM. actives 1% (n = 650,000); in the data active means activation above about 4.9%
MITF inh = inhibitors of human MITF | AlphaScreen MITF homodimerization, bead proximity signal | inhibition, % at 2.6 µM | actives 0.91% (n = 650,000); in the data active means inhibition above about 50%
Target sequence (O75030 whole entry, looked up): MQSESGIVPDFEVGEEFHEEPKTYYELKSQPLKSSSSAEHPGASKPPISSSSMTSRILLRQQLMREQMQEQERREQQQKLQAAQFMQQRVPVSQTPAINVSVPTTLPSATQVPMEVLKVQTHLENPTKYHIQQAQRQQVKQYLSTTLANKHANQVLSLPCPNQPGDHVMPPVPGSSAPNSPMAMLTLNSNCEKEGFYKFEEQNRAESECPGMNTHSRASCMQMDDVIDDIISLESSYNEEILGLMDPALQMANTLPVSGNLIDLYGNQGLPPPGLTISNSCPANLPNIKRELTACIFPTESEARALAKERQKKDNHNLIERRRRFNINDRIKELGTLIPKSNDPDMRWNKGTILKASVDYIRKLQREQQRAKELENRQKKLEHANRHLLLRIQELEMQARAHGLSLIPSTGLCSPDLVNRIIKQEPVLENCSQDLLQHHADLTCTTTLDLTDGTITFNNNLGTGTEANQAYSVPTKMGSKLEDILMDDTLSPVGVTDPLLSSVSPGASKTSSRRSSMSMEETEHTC
Large screens that a line does not name were inactive; ! = not confirmed by another sample.

O=C1CCCN1CCCNc1nc(Nc2cnccn2)nc2c1ncn2CCN1CCCC1=O	none
COc1cc([N+](=O)[O-])ccc1N/C(N)=N/c1nc(C)cc(C)n1	TEAD-YAP inh 56.8!
O=C(NNC(=S)Nc1ccccc1C(F)(F)F)c1ccc(Br)o1	none
COCCCNC(=O)c1ccc2c(c1)N=C(C)c1ccccc1S2	TEAD-YAP inh 63
CN1CCCc2cc(C(CNC(=O)NC(C)(C)C)N(C)C)ccc21 (centres undefined)	none
CC(C)N(Cc1nc(-c2ccccc2)no1)C(=O)c1ccccc1F	none
O=S(=O)(Nc1ccc2c(c1)N(S(=O)(=O)c1ccccc1)CCC2)c1ccccc1Cl	none
Cc1[nH]n(-c2ccccc2)c(=O)c1C(N)=NC(=O)c1ccccc1	none
c1ccc(Nc2ccnc(Nc3ccc(N4CCOCC4)cc3)n2)cc1	none
Cc1ccc(-c2nc3ccccc3c(=O)n2CC(=O)Nc2ccc(C)cc2Br)cc1	none
CCCCOc1ccccc1NC(=O)C(F)(OC)C(F)(F)F (centres undefined)	TEAD-YAP inh 36
O=C(CC1CCCCC1)N(c1ccc(Br)cc1)C1C=CS(=O)(=O)C1 (centres undefined)	none
CN(C)S(=O)(=O)c1ccc(C(=O)NCc2n[nH]c(=S)n2-c2ccc(F)cc2)cc1	none
O=C(NC(c1ccccc1)c1ccccn1)C1CCN(C(=O)c2cccs2)CC1 (centres undefined)	none
NC(=S)N1N=CCC1(O)C(F)(F)F (centres undefined)	TEAD-YAP inh 53
COc1ccc(-c2cc(-c3ccccc3)c(C#N)c(SCCS(=O)(=O)c3ccc(C(C)(C)C)cc3)n2)cc1	none
COc1ccccc1C1NC(=S)NC(C)=C1C(=O)OC1CCCC1C (centres undefined)	none
Cc1ccc(/C(C#N)=C\c2ccc3c(c2)OCCO3)cc1	TEAD-YAP inh 56.3
Cc1ccc(-c2noc(-c3ccc(O)cc3)n2)cc1	TEAD-YAP inh 74
Nc1nc(Nc2ccc(Cl)cc2)nc2ccccc12	TEAD-YAP inh 52
COc1cccc(/C=N/NC(=O)C(=O)Nc2ccccc2OC(F)(F)C(F)F)c1O	TEAD-YAP inh 65
COc1ccc(-c2nnc(SCC(=O)Nc3ccc(N)cc3)n2-c2ccccc2)cc1	FBW7 activator 6.5
COc1ccc(C2C=C(c3ccc(Cl)cc3)Nc3nnnn32)cc1OC (centres undefined)	none
O=C(Cn1ccc2ccccc21)N1CCC(Cn2cnc3ccccc32)CC1	none
O=C(C1CCC(CNS(=O)(=O)c2ccc(F)cc2)CC1)N1CCCCC1 (centres undefined)	none
CCC(Sc1nc2ccccc2c(=O)n1Cc1ccccc1OC)C(=O)NCc1cccnc1 (centres undefined)	none
CCOc1cc(/C=C2/C(=O)ON=C2c2ccccc2)ccc1OC	MITF inh 66.8
C/C(CC(=O)Nc1ccc(F)cc1F)=N\NC(=O)c1ccc(O)cc1	FBW7 activator 2.1
O=C(Cn1c(=S)[nH]c2ccccc2c1=O)NCc1ccc(Cl)c(Cl)c1	none
COc1ccc(/C=C/C(=O)c2ccc(S(=O)(=O)NCc3cccnc3)cc2)cc1	TEAD-YAP inh 35
COc1ccc(C(=O)Nc2ccc(N3CCCC3)c(Cl)c2)cc1	none
CCC(=O)Oc1ccc(-c2nc(-c3ccc(OC)cc3)no2)cc1	TEAD-YAP inh 44
COc1ccc(-n2ncc3c(N(C)C4CCCCC4)ncnc32)cc1	TEAD-YAP inh 93
COc1ccc(CN2CCc3nnc(C(C)NC(=O)C(C)C)n3CC2)c(O)c1 (centres undefined)	none
NC1=NC(=O)/C(=C/C=C/c2ccc([N+](=O)[O-])o2)S1	TEAD-YAP inh 35, MITF inh 98
COc1cc(C(=O)N/N=C(\C)c2ccco2)cc(OC)c1OC	TEAD-YAP inh 53
Cc1ccc(C(=O)NCCOc2ccccc2)cc1	TEAD-YAP inh 73
COc1ccccc1-c1csc(NC(=O)c2cc(OC)c(OC)c(OC)c2)n1	none
Cc1[nH]c2ccccc2c1CCNC(=O)/C(=C/c1ccco1)NC(=O)c1ccco1	none
O=C(Nc1ccc2oc(-c3ccccc3F)nc2c1)c1cc([N+](=O)[O-])ccc1Cl	TEAD-YAP inh 32.2
CCOC(=O)C1=[N+]([O-])OC(C(=O)OCC)C1CC(C)=O (centres undefined)	none
O=C(c1ccc(S(=O)(=O)c2cccc(Cl)c2)c([N+](=O)[O-])c1)N1CCC(Cc2ccccc2)CC1	none
O=C(Nc1cccc(O)c1)c1ccc(N2C(=O)c3cccc([N+](=O)[O-])c3C2=O)cc1	TEAD-YAP inh 34
O=C(c1cccnc1)N1C2C=CC(C2)C1(C(F)(F)F)C(F)(F)F (centres undefined)	none
N[C@H](Cc1ccc(F)cc1)c1nc2ccc(-c3cn[nH]c3)cc2c(=O)[nH]1	TEAD-YAP inh 81.0
C=CCc1ccccc1OCC(O)Cn1c(CO)nc2ccccc21 (centres undefined)	none
O=C(NCCOc1ccccc1)c1cccc(-c2ccccc2)n1	none
COc1ccc(C(=O)/C=C\Nc2cccc(F)c2)cc1	TEAD-YAP inh 35
O=S(=O)(NCc1ccc2c(c1)OCO2)c1ccc(Cc2ccc(S(=O)(=O)NCc3ccc4c(c3)OCO4)cc2)cc1	TEAD-YAP inh 38
CCOc1ccc(NC(=O)CSc2nc3ccccc3c(=O)n2NC(=O)c2ccccc2)cc1	none
O=C1c2cccc3c(Oc4ccccc4[N+](=O)[O-])ccc(c23)C(=O)N1n1cnnc1	TEAD-YAP inh 36
O=C(O)c1ccc2c(c1)C1C=CCC1C(c1ccccc1)N2 (centres undefined)	MITF inh 59
CC(=O)c1cccc(-c2nc(NCCN(C(C)C)C(C)C)c3ncn(-c4ccsc4)c3n2)c1	TEAD-YAP inh 49
COC(CN(C)c1ccc(-c2ccc(O)cc2)cn1)OC	TEAD-YAP inh 64.0
Cc1cccc(-c2noc(-c3ccc(C(C)(C)C)cc3)n2)c1	TEAD-YAP inh 49
Cc1ccccc1CN1CCN(C(=O)c2cccs2)CC1	none
Cc1cc(I)ccc1N1C(=O)/C(=C/c2ccccc2F)N=C1c1ccc(Br)cc1	none
CCOC(=O)N1CCN(c2cccc(C)c2C)CC1	none
CCOC(=O)c1ccccc1NC(=O)C(C)N(c1ccc(OCC)cc1)S(C)(=O)=O (centres undefined)	TEAD-YAP inh 57.0
O=C(Nc1ccc2c(c1)Nc1ccccc1CC2)c1ccccc1	none
CC(C)(C)c1ccc(O)c(/C=N/NC(=O)c2ccc3c(c2)OCCO3)c1	TEAD-YAP inh 44.8
Cc1ccc(CCC(=O)Nc2ncc(Cc3ccccc3Cl)s2)o1	TEAD-YAP inh 56.4
Cc1ccc(C(C)C)c(OCC(N)=O)c1	none
COc1cc(C(=O)/C=C/Nc2ccc(C)cc2O)cc(OC)c1OC	TEAD-YAP inh 49
O=C(CCCn1c(SCc2cccc([N+](=O)[O-])c2)nc2ccccc2c1=O)N1CCCC1	none
O=C(N/N=C/c1ccccc1)C(=O)Nc1ccccc1OC(F)(F)C(F)F	none
OC(COc1ccc(C2CCCCC2)cc1)CN1CCN(c2ccc(F)cc2)CC1 (centres undefined)	none
O=S(=O)(NCc1cn2ccccc2n1)c1ccc(Oc2ccccc2)cc1	none
O=C(CSc1ccc2nnc(-c3cccnc3)n2n1)N1CCCCCC1	none
CCCNC(=O)CCNS(=O)(=O)c1cc(Br)cnc1N	none
COc1ccc(Nc2nc(N3CCCC3)nc3[nH]ncc23)cc1	TEAD-YAP inh 48
c1ccc2c(NCCc3cnc[nH]3)c3ccccc3nc2c1	TEAD-YAP inh 77
